PubChem BioAssay
Activity calls are given as the source filed them.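 How the source made its calls: active means fluorescence slope higher than the sample average by over 3 SD (cut at about -0.22 in these data, passing the limit was not always enough); inactive means the rest.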

Biological target: Voltage-gated potassium channel subunit beta-2 (Rattus norvegicus) (UniProt P62483)
Experiment: inhibitors of rat Kvbeta2 reductase activity – biochemical, NADPH fluorescence, primary screen (AID 622);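 further: slope of raw intensity against log time taken from 70 to 1610 s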
Details: recombinant KvBeta, 4-cyanobenzaldehyde reduction, at 10 µM, stronger effect = higher value

Sequence of Voltage-gated potassium channel subunit beta-2 (Rattus norvegicus) (P62483 whole entry, looked up): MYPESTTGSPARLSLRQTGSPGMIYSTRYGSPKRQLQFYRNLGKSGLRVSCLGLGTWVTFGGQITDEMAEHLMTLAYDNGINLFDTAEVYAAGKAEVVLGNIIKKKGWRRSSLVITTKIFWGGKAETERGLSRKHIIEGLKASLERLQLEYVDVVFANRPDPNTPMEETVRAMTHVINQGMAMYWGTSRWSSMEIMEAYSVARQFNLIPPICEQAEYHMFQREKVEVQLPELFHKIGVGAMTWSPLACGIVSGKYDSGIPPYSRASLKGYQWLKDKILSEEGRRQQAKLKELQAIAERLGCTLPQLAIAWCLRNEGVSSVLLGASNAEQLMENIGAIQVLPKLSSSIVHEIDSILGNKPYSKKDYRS

SMILES	fluorescence slope
COc1ccc(OC)c(NC(=O)CSc2nnc(-c3ccco3)n2-c2ccccc2)c1	-0.466 (inactive)
C#CCSc1nc(-c2cccs2)ccc1C#N	-0.5 (inactive)
O=C1c2oc3ccccc3c(=O)c2C(c2cccnc2)N1Cc1ccco1 (stereo not given)	-0.48 (inactive)
Cc1ccc(C(=O)Nc2c(C(=O)N3CCOCC3)cnn2-c2ccccc2)cc1	-0.321 (inactive)
C#CCOC(=O)C1C2C=CC(C2)C1C(=O)O (stereo not given)	-0.341 (inactive)
O=C(NC1CCCCCCC1)C1CCN(c2nc3ccccc3o2)CC1	-0.334 (inactive)
COC(=O)c1[nH]c2ccc(C)cc2c1NC(=O)CN1CCC(C)CC1	-0.337 (inactive)
Cc1cc(C)nc(SCc2nnc(SCC(=O)Nc3ncc(C)s3)n2Cc2ccco2)n1	-0.353 (inactive)
O=C(c1ccc(S(=O)(=O)N2CCC(c3nc4ccccc4s3)CC2)cc1)N1CCOCC1	-0.392 (inactive)
CCCCCc1nnc(NC(=O)Cc2cccs2)s1	-0.412 (inactive)
COc1ccc(N=C2C(=O)Nc3ccccc32)cc1	-0.374 (inactive)
O=C(O)CCc1ccc(-c2ccc(F)cc2)n1CCC(=O)O	-0.427 (inactive)
COC(=O)c1ccccc1NC(=O)c1cnc2sccn2c1=O	-0.369 (inactive)
COc1ccc(Cl)c(NC(=O)NCCN2CCN(c3ccccc3)CC2)c1	-0.29 (inactive)
COc1cccc(NC(=O)N(CCCN2CCOCC2)C(C)c2cc3cccc(OC)c3o2)c1 (stereo not given)	-0.433 (inactive)
CC(C)(C)NC(=O)CN(Cc1cccs1)C(=O)c1csnn1	-0.431 (inactive)
O=C(CSc1nnc(-c2ccccn2)n1Cc1ccccc1)N1CCCC1	-0.365 (inactive)
Cc1[nH]nc(-c2ccc(O)c(C)c2O)c1-c1cnn(-c2ccccc2)c1	-0.438 (inactive)
O=C(CN1CCSCC1)N1CCc2[nH]c3ccc(Br)cc3c2C1	-0.384 (inactive)
COc1ccccc1C1N(c2ccc(F)cc2)C(=O)C2CCCN21 (stereo not given)	-0.377 (inactive)

SMILES	fluorescence slope
Cc1cc(N2C(=O)CC(N3CCN(c4ccc(C(=O)c5cccs5)cc4)CC3)C2=O)no1 (stereo not given)	-0.392 (inactive)
CC(C)(C)NC(=O)C(Cc1ccccc1)NS(=O)(=O)c1cccc2nsnc12 (stereo not given)	-0.413 (inactive)
COc1ccc(N2C(=O)c3cccc4cccc(c34)C2=O)nn1	-0.421 (inactive)
O=C(CSc1ccccc1C(=O)NCCCN1CCCC1=O)NCc1ccco1	-0.358 (inactive)
Cc1ccc(OCC(O)Cn2c(NCCc3ccccc3)nc3c2c(=O)[nH]c(=O)n3C)cc1 (stereo not given)	-0.444 (inactive)
CC1CCCC(C)N1CCNC(=O)C1CCN(S(=O)(=O)N2CCCCC2)CC1 (stereo not given)	-0.384 (inactive)
Cc1nc2ncnn2c(N2CCC(C(=O)NCC3CCCO3)CC2)c1Cc1ccccc1 (stereo not given)	-0.407 (inactive)
COc1ccc(NC(=O)Nc2ccc(N3CCCC3=O)cc2)cc1OC	-0.368 (inactive)
CC(NC(=O)NC12CC3CC(CC(C3)C1)C2)C1CCCO1 (stereo not given)	-0.439 (inactive)
COc1ccc(N2CCN(C(=O)CSc3ccccc3)CC2)cc1	-0.401 (inactive)
COC(=O)c1cccc(NC(=O)CN2CCN(Cc3ccccc3)CC2)c1	-0.372 (inactive)
O=C(Nc1ccc(-c2nc3ncccc3o2)cc1)c1ccc(Br)o1	-0.125 (active)
COc1ccc(S(=O)(=O)Nc2ccc(Cl)cn2)c(C)c1C	-0.387 (inactive)
COc1cccc(NC(=O)N2CCCC2C(=O)Nc2ccc3c(c2)OCO3)c1 (stereo not given)	-0.351 (inactive)
O=C(CSc1nc2ccccc2c(=O)n1Cc1ccco1)NCc1ccccc1	-0.439 (inactive)
O=C(NC1CCCC1)C(NS(=O)(=O)c1cccc2nsnc12)c1ccccc1 (stereo not given)	-0.329 (inactive)
CCOC(=O)c1sc(NC(=O)CSc2ncn(-c3ccccc3)n2)nc1C	-0.363 (inactive)
COC(=O)Nc1ccc(S(=O)(=O)N2CCCCCC2)cc1	-0.354 (inactive)
Cc1cc(C)n2nc(SCC(=O)N(C)Cc3ccccc3)nc2n1	-0.435 (inactive)
O=C(CSc1nnc(Cc2ccccc2)n1-c1cccc(Cl)c1)N1CCOCC1	-0.4 (inactive)
